# Screening data (PubChem)
# D2 ag-1: Beta-Arrestin HTS for Positive Allosteric Modulators of the Human D2 Dopamine Receptor: Agonists | D(2) dopamine receptor (Homo sapiens), P14416 | DiscoveRx PathHunter D2 beta-arrestin, luminescence, 90 min; 100% = 57 uM dopamine signal | activation, % (test concentration not listed) | hit rate 0.084% among 360,000; in the data active = activation above about 40%; inconclusive = between about 15% and that limit
#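 Agonist mode: compounds alone added to overnight-plated D2 PathHunter cells for 90 min at 37 C, with 57 uM final dopamine (EC100) defining full response. Beta-arrestin recruitment detected by chemiluminescent reagent, read after 1 h at ambient temperature.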
# D2 ag-2: HTS Assay for Allosteric Agonists of the Human D2 Dopamine Receptor: Primary Screen for Agonists; D(2) dopamine receptor (Homo sapiens), P14416; HEK293 T-REx D2 cells, calcium flux agonist mode; activation, % at 2 µM; hit rate 0.53% among 340,000; AID 485358, 2010;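 active = activation over 3 SD above normal in the single-dose calcium agonist read, cut at about 30% in these data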; note: 0% is about no effect
#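 Agonism is scored from calcium flux in a force-coupled, inducible HEK293 cell line expressing D2, read kinetically for 180 s after compound addition against dopamine controls.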
# D2 PAM-1: HTS Assay for Positive Allosteric Modulators of the Human D2 Dopamine Receptor: Primary Screen for Potentiators | D(2) dopamine receptor (Homo sapiens), P14416 | HEK293 T-REx D2, calcium flux, EC20 dopamine potentiation | potentiation, % at 10 µM | hit rate 0.34% among 340,000;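 active = potentiation over 3 SD above the plate norm, cut at about 30% in these data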; note: 0% is about no effect
#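 Potentiation of an EC20 dopamine calcium response is measured in a force-coupled, tetracycline-inducible Hek293 Trex D2 line. Compound-only kinetic reads over 180 s flag agonists before dopamine addition.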
# D2 PAM-2: Beta-Arrestin HTS for Positive Allosteric Modulators of the Human D2 Dopamine Receptor: Potentiators; DiscoveRx D2 beta-arrestin cells, luminescence, 90 min; 100% = 57 uM dopamine signal; potentiation, % (concentration not given with the values); hit rate 0.23% among 360,000; in the data active = potentiation above about 50%; inconclusive = mostly about 30% to 49%
#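 PathHunter beta-arrestin assay in DiscoveRx D2 cells. Compounds were added with an EC20 of dopamine (50 nM final) for 90 min at 37 deg C. Luminescence was read 1 h after detection reagent, with 57 uM dopamine as the EC100 control.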
# D2 antag: HTS Assay for Allosteric Antagonists of the Human D2 Dopamine Receptor: Primary Screen for Antagonists; D(2) dopamine receptor (Homo sapiens), P14416; HEK293 TREx D2 cells, calcium flux, dopamine EC80; inhibition, % at 10 µM; hit rate 2% among 340,000; in the data active = inhibition above about 30%; inactive = below that, where a call was filed; note: 0% is about no effect
#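 Inhibition of EC80 dopamine-driven calcium flux, recorded kinetically, defines activity here; cells are a tetracycline-induced HEK293 T-REx line expressing force-coupled D2.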
# D3 ag: qHTS of D3 Dopamine Receptor Agonist: D3 Dopamine Receptor B-arrestin Agonist Confirmatory Assay. shares compounds with D2 ag-2. DiscoveRx D3 beta-arrestin cells, luminescence, 90 min. Potency, µM (highest dose often 76.9 µM), inactives show at the highest dose activation, actives largely listed as activators. hit rate 4% among 2,300;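 note: potency is the fitted concentration of half-maximal effect; 100% = dopamine control response; nearly all actives have a fitted effect of over 70% in size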
# Target sequence (P35462 whole entry, looked up): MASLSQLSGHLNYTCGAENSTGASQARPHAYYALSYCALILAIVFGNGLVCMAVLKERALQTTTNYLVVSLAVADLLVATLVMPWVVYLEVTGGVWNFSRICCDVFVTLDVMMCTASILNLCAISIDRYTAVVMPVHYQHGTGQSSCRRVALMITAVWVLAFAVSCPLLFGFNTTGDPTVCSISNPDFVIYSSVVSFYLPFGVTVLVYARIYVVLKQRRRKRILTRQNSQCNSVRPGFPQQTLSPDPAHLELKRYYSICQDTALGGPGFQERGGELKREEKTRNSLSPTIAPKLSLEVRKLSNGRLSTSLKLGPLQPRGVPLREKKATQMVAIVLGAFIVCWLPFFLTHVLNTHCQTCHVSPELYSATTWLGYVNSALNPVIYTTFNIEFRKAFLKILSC
# D2 ag-3: qHTS of D3 Dopamine Receptor Agonist: D2 Dopamine Receptor B-arrestin Agonist Counterscreen; shares compounds with D2 ag-2; DiscoveRx PathHunter D2 beta-arrestin, luminescence, 90 min; response scale: percent relative to full dopamine signal; Potency, µM (highest dose often 76.9 µM), inactives show top-dose activation, actives largely listed as activators; hit rate 5.9% among 2,300; AID 720507, 2013; note: potency is the fitted concentration of half-maximal effect; % of control where 0% means no effect; nearly all actives have a fitted effect of over 70% in size
# Numbers without * were called inactive; ? = inconclusive; / = no result shown. Most compounds without a hit are left out; they make up all but 2.4% or so of the library. Unless noted, calls come from the whole dose curve; as a rule, active = well fitted activation curve with a large enough effect; inconclusive = small, poorly fitted or top-dose-only effect; inactive = flat fitted curve, though single readings scatter.
SMILES,D2 ag-1,D2 ag-2,D2 PAM-1,D2 PAM-2,D2 antag,D3 ag,D2 ag-3
COc1ccccc1N1CCN(CCCNC(=O)Nc2ccccc2C)CC1,2,23,-26,-12,87*,-12%,3%
COc1cccc(-n2cc(CNCc3cn(C)nc3-c3ccccc3F)cn2)c1,66*,79*,-22,24,85*,6.3µM*,13µM*
c1ccc(CCCNCC2COc3ccccc3O2)cc1 (configuration not stated),10,48*,-33,-18,86*,?,14%
COc1ccc(C2C(=O)N(C3CCCCCC3)CC(=O)N2CCC2=CCCCC2)cc1 (configuration not stated),/,1,-17,/,/,/,/
FCCCOc1ccc(CN2CCN(c3ccccc3F)CC2)cc1,8,/,-23,-7,/,?,?
Cc1cc(C)cc(OCCOCCn2c(-c3ccc(Cl)cc3)nc3ccccc3c2=O)c1,/,2,4,/,/,/,/
CCOC(=O)c1cccc(NC(=O)C(CC(C)C)N2Cc3ccccc3C2=O)c1 (configuration not stated),/,/,5,/,/,/,/
O=C(/C=C/c1ccccc1)NCC(=O)N/N=C/c1cccs1,-3,43*,-19,-4,3,-9%,-1%
Cc1ccc(NC(=O)N2CCN(C(=O)c3nsc4ccccc34)CC2)cc1C,/,0,-4,/,/,/,/
Cc1nc2ncnn2c(C)c1CCC(=O)NCCCN1CCN(c2cccc(Cl)c2)CC1,?,76*,-18,-1,72*,9%,?
CC(=O)OCCNc1cc(N2CCN(C)CC2)c2noc3c2c1C(=O)c1ccccc1-3,-2,1,-1,-3,0,/,/
Cn1c(N)c(C(=O)CSc2nnc(-c3cccs3)n2C2CC2)c(=O)[nH]c1=O,?,77*,-21,15,19,21%,21%
Cc1ccc(-c2cnc(C3CC3)o2)cc1S(=O)(=O)Nc1ccc(F)cc1Cl,/,-2,5,/,/,/,/
Cc1ccc(S(=O)(=O)N2CCOCC2)cc1NC(=O)CNCc1ccc(Cl)cc1Cl,1,/,/,4,/,/,/
COc1ccc(Nc2nc(N)nc(CN3CCN(c4ccccn4)CC3)n2)cc1,?,76*,-29,4,73*,3%,?
O=C(CN1CCc2ccccc2C1)Nc1cccc(S(=O)(=O)N2CCCC2)c1,0,53*,-24,-9,49*,?,?
CC1(C)CC(=O)c2sc(NC(=O)c3cccs3)nc2C1,9,52*,-17,3,-7,?,15%
O=C(Nc1cccc(C(=O)N2CCOCC2)c1)c1ccc([N+](=O)[O-])cc1,0,39*,-4,2,-1,?,3%
CC1=C(C(=O)Nc2cccc(Cl)c2C)C2(CCCCCC2)OC1=O,/,1,0,/,/,/,/
CCSc1nnc(NC(=O)c2csc3c2CCC(C)C3)s1 (configuration not stated),0,/,/,1,/,/,/
COc1cccc(CN2CCN(Cc3cc4ccccc4o3)CC2CCO)c1 (configuration not stated),3,43*,-10,-22,14,-1%,-3%
O=C(CNC(=O)c1ccccc1)NCC(=O)OCC(=O)c1ccc(F)cc1,-7,/,/,7,/,-4%,-4%
CN(C)CCNc1oc(-c2ccc(COc3ccc(Cl)cc3)o2)nc1C#N,/,/,-1,/,/,/,/
O=C(Nc1ccc(F)c(Cl)c1)N1CCN(C(=O)c2nsc3ccccc23)CC1,/,0,-2,/,/,/,/
COc1cc([C@@H]2OC[C@@H]3[C@H]2CO[C@@H]3c2ccc3c(c2)OCO3)ccc1O,0,/,/,-5,/,/,/
SMILES,D2 ag-1,D2 ag-2,D2 PAM-1,D2 PAM-2,D2 antag,D3 ag,D2 ag-3
O=C(Nc1cccc(Cl)c1)c1nc[nH]c1C(=O)NCc1ccccc1,-4,1,2,-7,-1,-5%,-2%
Cc1ccc(Cl)cc1NC(=O)CCCN1C(=O)CCn2nc(-c3cn(C)c4ccccc34)cc21,/,1,8,/,/,/,/
Cn1cc(S(=O)(=O)N2CCCCCC2)cc1C(=O)N1CCN(c2cccc(Cl)c2)CC1,/,1,7,/,/,/,/
O=C(CN1CCN(c2ccc(O)cc2)CC1)Nc1ccc2c(c1)OCCCO2,7,35*,-12,15,1,40µM*,35µM*
COc1ccccc1CCNC(=O)C(=O)NCC(c1ccco1)S(=O)(=O)c1ccc(F)cc1 (configuration not stated),/,1,-5,/,/,/,/
Cc1ccc(S(=O)(=O)N2CCN(CCOc3ccccc3)CC2)cc1,8,50*,-24,-16,16,26%,10%
COc1ccccc1NC(=O)C1=C(C)Nc2c(C(=O)Nc3cccc(C)c3)cnn2C1c1ccccc1Cl (configuration not stated),/,-1,6,/,/,/,/
COc1ccc(/C=N/Nc2nnc(C)n2N)cc1OC(C)=O,0,1,3,9,18,?,4%
C=CCC(C(=O)Oc1c(C(C)(C)C)cc(C)cc1C(C)(C)C)c1ccccc1 (configuration not stated),-2,0,1,-2,-11,-7%,-4%
CC(=O)c1ccc(NC(=O)CSc2cn(CC(=O)N3CCCCC3)c3ccccc23)cc1,/,-1,2,/,/,/,/
CCCCN1CCNC[C@@H]1c1ccccc1,-1,0,14,-17,-8,-4%,-3%
N=c1c(C(=O)NCC2CCCO2)cc2c(=O)n3ccccc3nc2n1CCCO (configuration not stated),/,2,1,/,/,/,/
COC(=O)C1CCN(CC(=O)Nc2ccc(C(=O)Nc3ccccc3OC)cc2)CC1,?,62*,-26,0,28,21%,?
Cc1nc(-c2ccccc2)sc1CCNC(=O)c1ccco1,/,1,10,/,/,/,/
